# Experimental data: PubChem BioAssay (NCI)
# About 83,000 compounds went through this panel and 20% of them were active in at least one assay; those are over-represented in the sample as a whole.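 Plates (96-well) were seeded with cells, treated with compound at one concentration, and incubated for 48 hours before percent growth was determined.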 Calls of active or inactive are those of the source. Rule for the calls: active = growth percent below 10; inactive = the rest.
# How the values were obtained:
# Assay in all cases: NCI-60 one-dose screen, 48 h (100 = growth as untreated, 0 = no growth, -100 = all killed)
# Conditions in all cases: 10 µM unless noted
# T-47D breast = tested on: T-47D breast
# BT-549 breast = tested on: BT-549 breast
# MDA-MB-435 melanoma = tested on: MDA-MB-435 melanoma
# SW-620 colon = tested on: SW-620 colon
# MCF7 breast = tested on: MCF7 breast
# HCT-116 colon = tested on: HCT-116 colon
# HCC-2998 colon = tested on: HCC-2998 colon
# KM12 colon = tested on: KM12 colon
Structure (SMILES),growth (T-47D breast),growth (BT-549 breast),growth (MDA-MB-435 melanoma),growth (SW-620 colon),growth (MCF7 breast),growth (HCT-116 colon),growth (HCC-2998 colon),growth (KM12 colon)
CCN1CCN(c2cc(C(=O)Nc3nc(-c4cc(OC)c(OC)c(OC)c4)cs3)cc(C(F)(F)F)c2)CC1,43.7% (inactive),75.2% (inactive),74.4% (inactive),65.6% (inactive),39.8% (inactive),33.4% (inactive),43.9% (inactive),71.1% (inactive)
CCS/C(Nc1ccccc1)=C(\C#N)C(=O)N/N=C/c1ccc(Cl)cc1Cl,17.8% (inactive),45.4% (inactive),-34.5% (active),18.6% (inactive),19.3% (inactive),17.5% (inactive),48.4% (inactive),28% (inactive)
CCOc1ccc(NC(=O)CSc2oc(-c3ccccc3)nc2S(=O)(=O)c2ccc(F)cc2)cc1,63.1% (inactive),96.5% (inactive),88.9% (inactive),89.6% (inactive),71.4% (inactive),21.9% (inactive),85.3% (inactive),84.9% (inactive)
O=S(=O)(NCCCNc1nccc(-c2c(-c3ccc(F)c(O)c3)nc3occn23)n1)c1ccccc1,101% (inactive),114% (inactive),37.4% (inactive),100% (inactive),77.3% (inactive),52.6% (inactive),98.7% (inactive),84.6% (inactive)
O=C(Cn1c(-c2ccc([N+](=O)[O-])cc2)nc2ccccc21)NNC(=O)c1cccnc1,71.2% (inactive),97% (inactive),86.2% (inactive),103% (inactive),25.9% (inactive),82.1% (inactive),98.5% (inactive),87.2% (inactive)
COc1ccc2cc(C(=O)c3coc4ccc(O)cc34)ccc2c1,84.2% (inactive),94.2% (inactive),104% (inactive),116% (inactive),37.5% (inactive),94% (inactive),103% (inactive),90.3% (inactive)
Cn1c(O)c(C=NCCN=Cc2c(O)n(C)c(=O)n(C)c2=O)c(=O)n(C)c1=O,96.1% (inactive),118% (inactive),93.7% (inactive),107% (inactive),108% (inactive),81.1% (inactive),92.2% (inactive),98.7% (inactive)
COc1ccc(NC(=O)c2sc3nc(C)c(C(=O)/C=C/c4cccc(OC)c4)cc3c2N)cc1,49.5% (inactive),56.3% (inactive),13.6% (inactive),0.0421% (active),14.3% (inactive),22.8% (inactive),23.8% (inactive),25.7% (inactive)
C=C1CC[C@@H]2[C@](C)(COC(C)=O)[C@H](OC(C)=O)CC[C@@]2(C)[C@@H]1CC(Sc1ccccc1)C1=CCOC1=O (some centres not stated),7.94% (active),-22.6% (active),101% (inactive),0.833% (active),2.14% (active),-34.6% (active),44.7% (inactive),18.6% (inactive)
O=[N+]([O-])c1ccc(S(=O)(=O)N2CCN(C3=NS(=O)(=O)c4ccccc4N3c3ccccc3)CC2)cc1,115% (inactive),99.8% (inactive),97.2% (inactive),103% (inactive),101% (inactive),91.2% (inactive),91.3% (inactive),110% (inactive)
CN1CCN(C(=O)OCc2ccc3c(Cl)cc(Cl)c(O)c3n2)CC1,58.6% (inactive),87% (inactive),60.5% (inactive),52.4% (inactive),43.6% (inactive),32.9% (inactive),74.4% (inactive),48.7% (inactive)
COc1ccc(/C=C2\C(=O)N=C3N2NC(c2cc(Br)ccc2O)C=C(C)N3c2ccccc2)cc1 (configuration not stated),89.6% (inactive),88% (inactive),94.5% (inactive),104% (inactive),83.7% (inactive),98.1% (inactive),87.1% (inactive),102% (inactive)
CCOC(=O)c1cc(-c2ccc([N+](=O)[O-])cc2)n(-c2ccc(C(=O)O)c(O)c2)c1C,38.2% (inactive),95.7% (inactive),50.6% (inactive),93.2% (inactive),53.9% (inactive),49.4% (inactive),98.9% (inactive),86.8% (inactive)
CC[C@@H](C(=O)[C@@H](C)[C@@H](O)[C@H](C)[C@@H]1O[C@@H]([C@@H](CC)C(=O)NCCc2ccc(F)cc2)CC[C@@H]1C)C1O[C@]2(C=CC(=O)[C@]3(CC[C@@](C)([C@H]4CC[C@](O)(CC)[C@H](C)O4)O3)O2)[C@H](C)C[C@@H]1C (some centres not stated),15% (inactive),54.1% (inactive),39.3% (inactive),40.4% (inactive),18.4% (inactive),16.9% (inactive),63.8% (inactive),42.6% (inactive)
CCCCN[C@H]1CC[C@@]2(C)[C@@H](CC[C@@]3(C)[C@H]2[C@H](O)C[C@H]2/C(=C(\CCC=C(C)C)C(=O)OC)[C@@H](OC(C)=O)C[C@@]23C)[C@@H]1C,105% (inactive),93.5% (inactive),98% (inactive),95.9% (inactive),90.8% (inactive),102% (inactive),99.3% (inactive),104% (inactive)
CC(=O)N(N=Nc1ccccc1)c1cccc2ccccc12,84.7% (inactive),69.5% (inactive),97.8% (inactive),55.8% (inactive),76.8% (inactive),56.4% (inactive),94.7% (inactive),108% (inactive)
O=C(CSc1nnc2n1S(=O)(=O)c1ccccc1N2c1ccccc1)Nc1nc2ccc(F)cc2s1,98.4% (inactive),97.1% (inactive),101% (inactive),109% (inactive),93.5% (inactive),93.5% (inactive),95.6% (inactive),108% (inactive)
C#CCOc1ccc2ncnc(Nc3cccc(NC(=O)C=C)c3)c2c1,70.6% (inactive),46.6% (inactive),69.1% (inactive),90.3% (inactive),60.5% (inactive),74.4% (inactive),90.8% (inactive),83.5% (inactive)
C/C(=C(/c1ccc(Cl)cc1)c1ccc(OCCN2CCCC2)cc1)c1ccc(Cl)cc1,59.5% (inactive),96.5% (inactive),89.6% (inactive),54.6% (inactive),34.1% (inactive),50.4% (inactive),102% (inactive),52.4% (inactive)
COC(C(=O)[C@@H](O)[C@@H](C)O)[C@@H]1Cc2cc3cc(O[C@H]4C[C@@H](O[C@H]5C[C@@H](O)[C@H](O)C(C)O5)[C@H](O)C(C)O4)cc(O)c3c(O)c2C(=O)[C@H]1O[C@H]1C[C@@H](O[C@H]2C[C@@H](O[C@H]3C[C@@H](OC)[C@H](O)C(C)O3)[C@@H](O)C(C)O2)[C@H](O)C(C)O1 (some centres not stated),35.2% (inactive),38.2% (inactive),44.8% (inactive),39.7% (inactive),11.5% (inactive),11.2% (inactive),63.7% (inactive),40% (inactive)
C1=C(N2CCCC2)CCC1,104% (inactive),113% (inactive),95.1% (inactive),101% (inactive),91% (inactive),102% (inactive),110% (inactive),109% (inactive)
CCn1c(=S)sc2c(Nc3ccc(F)cc3)nc(-c3cccnc3)nc21,30.5% (inactive),54.2% (inactive),81.1% (inactive),90.6% (inactive),73.1% (inactive),21.4% (inactive),86.1% (inactive),69.7% (inactive)
Cc1ccc(NC(=S)NNC(=S)NNc2ccccc2)cc1C,98.1% (inactive),120% (inactive),110% (inactive),106% (inactive),98.9% (inactive),116% (inactive),123% (inactive),90.8% (inactive)
O=C(NNC(=O)c1ccc(-n2cc(-c3ccccc3)nn2)cc1)Nc1ccccc1,102% (inactive),97.9% (inactive),105% (inactive),101% (inactive),99.4% (inactive),94.3% (inactive),116% (inactive),107% (inactive)
O=C1NC(=O)c2c1c1c3ccccc3ccc1c1[nH]c3ccc(Br)cc3c21,4.7% (active),39.4% (inactive),14% (inactive),18% (inactive),9.71% (active),7.95% (active),49.3% (inactive),4.99% (active)
CCO/C=N/C1=C(C#N)C(c2ccc(OC)cc2)c2sc3c(F)cccc3c2O1 (configuration not stated),35.4% (inactive),49.8% (inactive),-42.8% (active),22.4% (inactive),12.9% (inactive),33.8% (inactive),70.8% (inactive),25.3% (inactive)
COc1ccc2nc3ccc(OC)cc3c(SCCCN)c2c1,76.5% (inactive),95.5% (inactive),87.3% (inactive),18.3% (inactive),28.7% (inactive),-49.8% (active),105% (inactive),83.2% (inactive)
COc1ccc(N2CCC(=O)NC2=S)cc1,102% (inactive),101% (inactive),109% (inactive),96.8% (inactive),95.2% (inactive),105% (inactive),95.9% (inactive),106% (inactive)
CCCCCCCCn1ccc2cc(NC(=O)CN3CCN(c4nc(C)cc(Cl)n4)CC3)ccc21,83.4% (inactive),101% (inactive),97.7% (inactive),90.2% (inactive),78.1% (inactive),82.2% (inactive),103% (inactive),91.9% (inactive)
